One assay relates to TAB165. Kind of assay: qHTS profiling for inhibitors of Plasmodium falciparum proliferation (AID 504749). Conditions: P. falciparum in erythrocytes, SYBR Green DNA, 72 h; series mostly up to 28.7 µM. The method, boiled down:
(§1)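 In a 72 h erythrocytic culture (37 C, humidified, 5% CO2) at 2.5% hematocrit and 0.3% starting parasitemia, compounds were tested; SYBR Green I in detergent lysis buffer stained parasite DNA overnight.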
For orientation: qHTS replaces the single test concentration by a dilution series.

A further assay has as its system W2. The assay is described as above. To be noted: P. falciparum in erythrocytes, SYBR Green DNA, 72 h; series mostly up to 28.7 µM. The method, boiled down:
as §1

The test system of another assay is CRL-7250. Kind of assay: Cytotoxic Profiling of Annotated Libraries Using Quantitative High-Throughput Screening (AID 1296008). For max response: % is set by controls: 0 for no effect and ±100 for the full control effect. To be noted: Five cell lines viability, CellTiter-Glo ATP luminescence, 48-72 h; max response: active compounds read low. The procedure, abridged:
(§2)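 Cytotoxicity was measured as CellTiter-Glo ATP luminescence, read after 10 min at room temperature. Compound treatment of the cells lasted 48 or 72 hr at 37 degrees Celsius in a qHTS format.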
A general note: In ATP-based viability assays light output follows the ATP content of the culture.

The test system of the next assay is HEK293. The assay is described as above. Conditions: Five cell lines viability, CellTiter-Glo ATP luminescence, 48-72 h; max response: active compounds read low. The method, boiled down: as §2
In assay [1] the test system is HaCat. The description is as above. Conditions: Five cell lines viability, CellTiter-Glo ATP luminescence, 48-72 h; max response: active compounds read low. The method, boiled down: as §2
The subject of the next assay is KB-3-1. The description is as above. Conditions: Five cell lines viability, CellTiter-Glo ATP luminescence, 48-72 h; max response: active compounds read low. The method, boiled down: as §2
For a further assay, the system named is NIH3T3. The assay is described as above. Conditions: Five cell lines viability, CellTiter-Glo ATP luminescence, 48-72 h; max response: active compounds read low. The procedure, abridged:
as §2

Assay [2] has as its system HACAT. The assay can be described thus: qHTS assay to identify novel small-molecules to repurpose for Merkel cell carcinoma treatment (AID 1296009). To be noted: MCC and control cell lines, CellTiter-Glo viability, 72 h; at 44.8 µM (top of the series) unless noted. The procedure, abridged: (§3)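 Cell viability measured by CellTiter-Glo following 72 hr compound treatment at 37 degree celsius, with NPC and MIPE libraries tested in 8- and 11-point concentration series.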

A further assay relates to MCC-13. The assay is described as above. To be noted: MCC and control cell lines, CellTiter-Glo viability, 72 h; series mostly up to 46 µM. The procedure, abridged:
as §3

Another assay deals with HEK293T. Described as above. To be noted: MCC and control cell lines, CellTiter-Glo viability, 72 h; at 44.8 µM (top of the series) unless noted. The procedure, abridged:
as §3

Where “and” joins values, the source holds several entries; their conditions need not be identical. Equal values may be shown once. Inconclusive results are not listed. A number with no mark means an inactive call. Calls of active or inactive are those of the source. Calls come from the whole dose curve; as a rule, active = well fitted inhibition curve with a large enough effect; inconclusive = small, poorly fitted or top-dose-only effect; inactive = flat fitted curve, though single readings scatter.
Note: nearly all actives have a fitted effect of over 60% in size.
Potency is the fitted concentration of half-maximal effect.

Regarding `Nc1ccc(C(=O)O)c(O)c1`, the Potency entry with TAB165, with W2 and in the assay on MCC-13 was “inactive” throughout. The max response in the assay on CRL-7250 was -0.825%; with HEK293, 3.06%; in the assay on KB-3-1 it was -11.5%. The outcome in the assay on HaCat [1], in the assay with NIH3T3 and in the assay with HACAT [2] was inactive.
Take `O=C(O)Cc1ccc(-c2ccccc2)cc1`: the Potency result in the assay with TAB165, with W2 and with MCC-13 was “inactive” in each case. For the same molecule, the max response in the assay with CRL-7250 is -1.48%; in the assay on HEK293, -6.63%; in the assay on HaCat [1], -10.6%; in the assay with KB-3-1, -5.98%; in the assay on NIH3T3, -5.58%.
With `O=C(Nc1ccc(C(=O)O)c(O)c1)c1ccccc1`, the Potency result with TAB165, in the assay on W2 and in the assay on MCC-13 was “inactive” each time. In addition, the molecule was called inactive in the assay on CRL-7250, with HEK293, in the assay with HaCat [1], in the assay on HACAT [2] and with HEK293T. For the same molecule, the max response was -1.99% in the assay with KB-3-1 and -1.76% in the assay with NIH3T3.
`Nc1ccc([N+](=O)[O-])cc1O`: the max response in the assay on CRL-7250 was -25%; with HEK293, -27.4%; in the assay with HaCat [1], 4.66%; in the assay with KB-3-1, 10.6%. For the same molecule, in the assay on MCC-13, the Potency result was “inactive”.
On to `CN(CCCOc1ccc(Cc2ccccc2)cc1)CCC(=O)O`, for which the max response in the assay on CRL-7250 is 2.73%; in the assay with HEK293, -4.43%; with HaCat [1] it was -16.1%; in the assay with KB-3-1 it was 7.31%. Moreover, the molecule was classed as inactive with NIH3T3.
As for `C[C@H](O)[C@H](O)[C@H]1CNc2nc(N)[nH]c(=O)c2N1`, the molecule was called inactive in the assay with CRL-7250, in the assay on HEK293, in the assay on KB-3-1, in the assay with NIH3T3 and in the assay on HEK293T. Further, the results for the max response in the assay with HaCat [1] and with KB-3-1 were 1.87% and 14%, respectively.
Turning to `C/C(=N\O)c1ccc(OCC(=O)N2CCCCC2)cc1`, the max response was -1.81% in the assay with CRL-7250, 2.8% in the assay with HEK293, 2.33% with HaCat [1] and -0.0363% in the assay on NIH3T3. Further, in the assay with KB-3-1, the molecule was called inactive. The Potency result with MCC-13 is “inactive”.
For `CC(C)OC(=O)c1cc(C(=O)OC(C)C)cc([N+](=O)[O-])c1`, the molecule was classed as inactive in the assay with CRL-7250 and with HaCat [1]. The max response was 4.1% in the assay with HEK293, 2.68% with KB-3-1 and -2.82% in the assay on NIH3T3. In addition, the outcome with HACAT [2] is “inactive [at 92 µM]”. Also, the Potency result in the assay with MCC-13 was “inactive”.
As for `O=C(/C=C/c1ccccc1)NCCO`, the Potency entry with TAB165, in the assay on W2 and in the assay with MCC-13 was “inactive” throughout. Besides, in the assay on CRL-7250, the result was inactive. Moreover, the max response with HEK293 is -1.9%; in the assay with HaCat [1] it was -18%; with KB-3-1, 9.29%; with NIH3T3 it was 3.14%.
On to `O=[N+]([O-])c1ccc(CNc2nc(NCc3cccc(C(F)(F)F)c3)nc3nc[nH]c23)cc1`, for which the max response in the assay with CRL-7250 is -5.54%; with HEK293, -22%; in the assay with HaCat [1], 0.807%. In addition, the outcome in the assay on KB-3-1 and with NIH3T3 was inactive.
With `Nc1c(CC(=O)O)cccc1C(=O)c1ccc(Br)cc1`, the Potency entry in the assay on TAB165, in the assay on W2 and in the assay with MCC-13 was “inactive” throughout. Also, the max response in the assay with CRL-7250 was 4.53%; in the assay on HEK293 it was 2.21%; in the assay with KB-3-1, 0.539%; in the assay on NIH3T3, 2.91%. In addition, the call in the assay with HaCat [1] and in the assay on HACAT [2] was inactive.
As to `COC(=O)[C@H]1[C@H]2C[C@@H]3c4[nH]c5cc(OC)ccc5c4CCN3C[C@H]2C[C@@H](OC(=O)/C=C/c2cc(OC)c(OC)c(OC)c2)[C@@H]1OC`, the max response is -14.2% in the assay on CRL-7250, -6.09% in the assay on HEK293 and -8.17% with KB-3-1. For the same molecule, the result in the assay on HaCat [1], in the assay with KB-3-1 and in the assay on NIH3T3 was inactive. The outcome in the assay on HACAT [2] is “inactive [at 17.4 µM]”.
As to `O=C(O)[C@H](CC(=O)N1C[C@H]2CCCC[C@H]2C1)Cc1ccccc1`, the Potency entry in the assay with TAB165 and with W2 was “inactive” each time. In addition, the max response is -6.27% in the assay on CRL-7250; -22.3% in the assay on HEK293; -9.54% in the assay with HaCat [1]; -7.55% and -0.116% with KB-3-1; 3.24% with NIH3T3.
In the case of `CN1[C@@H]2CC[C@H]1CC(OC(=O)C(CO)c1ccccc1)C2` (stereo partly specified), the Potency result in the assay on TAB165 and in the assay with W2 was “inactive” in each case. Moreover, the max response in the assay with CRL-7250 is -9.68%; with HEK293, 2.75%; in the assay on HaCat [1], -9.85%; in the assay on KB-3-1, -5.74% and -6.73% and 8.38%; in the assay with NIH3T3, 3.27%.
In the case of `O=c1[nH]c2ccccc2n1CCCN1CCN(C(c2ccccc2)c2ccccc2)CC1`, the Potency with W2 is 6750 nM (active); in the assay on HEK293, 16800 nM (active). Also, the max response was -27.4% with CRL-7250, -21.6% in the assay on HaCat [1], 18.6% with KB-3-1 and -21.6% with NIH3T3. In the assay with MCC-13, the Potency result is “inactive”.
Regarding `COC(=O)Nc1nc2ccc(C(=O)C3CC3)cc2[nH]1`, the Potency in the assay on CRL-7250 is 2990 nM (active); with HEK293, 750 nM (active); in the assay on MCC-13, 7500 nM (active). Further, the call in the assay on HaCat [1] and with HACAT [2] was inactive.
`CCNC(=O)[C@H]1O[C@@H](n2cnc3c(N)nc(NCCc4ccc(CCC(=O)O)cc4)nc32)[C@H](O)[C@@H]1O`: the values for the max response with CRL-7250, in the assay on HaCat [1] and in the assay on NIH3T3 were 3.23%, 2.46% and -6.33%, respectively. The call in the assay on HEK293 and in the assay on HEK293T was inactive.
On to `COc1cccc2c1C(=O)c1c(O)c3c(c(O)c1C2=O)C[C@@](O)(C(=O)CO)C[C@@H]3O[C@H]1C[C@H](N)[C@H](O[C@@H]2CCCCO2)[C@H](C)O1`, for which the Potency was 2370 nM (active) in the assay with CRL-7250; 84.1 nM (active) in the assay with HEK293; 53.1 nM (active) in the assay with HaCat [1]; 188 nM (active) in the assay with NIH3T3; 3760 nM (active) with MCC-13.
For `C=CCCCCCCCCC(=O)O`, the Potency entry with TAB165, with W2 and in the assay on MCC-13 was “inactive” throughout. In addition, the max response in the assay with CRL-7250 was 3.74%; with HaCat [1] it was 0.628%; with NIH3T3 it was 0.287%. For the same molecule, the outcome with HEK293 and in the assay on HEK293T was inactive.
Take `Cc1ccc2c(n1)Oc1ccc(C(C)C(=O)OCC(=O)N(C)C)cc1C2` (stereo unspecified): the max response is 4.34% in the assay on CRL-7250; 0.244% with HaCat [1]; -8.07% and -9.75% in the assay on NIH3T3. For the same molecule, the molecule was classed as inactive in the assay with HEK293 and in the assay on HEK293T. Further, the Potency result with MCC-13 was “inactive”.

For the origin of these results see PubChem BioAssay (NCATS).
